From PubChem BioAssay (NCATS)
Where “and” joins values, the source holds several entries; their conditions need not be identical. Equal entries are not always repeated. Records with an inconclusive call do not appear. Entries that show only a call come without a potency. Some structures have more than one record in an assay (separate samples or runs), and their calls can disagree. Calls of active or inactive are those of the source. Unless noted, calls follow the shape of the dose curve; as a rule, active = well fitted curve in the direction sought with a large enough effect; inconclusive = small, poorly fitted or top-dose-only effect, or another doubt; inactive = no such curve, though single readings can be large; an effect the other way counts as inactive or inconclusive.

How the values were obtained:
[1] = system: C33A; assay: Primary qHTS to identify gynecologic anti-cancer compounds using libraries of approved drugs and bioactive compounds (AID 1345084); conditions: Gynecologic cancer cell panel viability, ATPlite luminescence, 48 h; series mostly up to 57.5 µM; also: nearly all actives have a fitted effect of over 55% in size; also: potency is read from the fitted curve at half-maximal effect
Outline: (§1)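 Cytotoxicity screen measuring ATP content by luciferase luminescence. Each compound is applied at five concentrations for 48 h at 37 C with 5% CO2.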

[2] = system: CASKI; assay: as above; conditions: Gynecologic cancer cell panel viability, ATPlite luminescence, 48 h; series mostly up to 57.5 µM
Outline: as §1

[3] = system: Es-2; assay: as above; conditions: Gynecologic cancer cell panel viability, ATPlite luminescence, 48 h; series mostly up to 57.5 µM
Outline: as §1

[4] = system: HeLa; assay: as above; conditions: Gynecologic cancer cell panel viability, ATPlite luminescence, 48 h; series mostly up to 57.5 µM
Outline: as §1

[5] = system: Hek293T; assay: as above; conditions: Gynecologic cancer cell panel viability, ATPlite luminescence, 48 h, control line for the selectivity index; series mostly up to 57.5 µM
Outline: as §1

[6] = system: JEG-3; assay: as above; conditions: Gynecologic cancer cell panel viability, ATPlite luminescence, 48 h; series mostly up to 57.5 µM
Outline: as §1

[7] = system: PA-1; assay: as above; conditions: Gynecologic cancer cell panel viability, ATPlite luminescence, 48 h; series mostly up to 57.5 µM
Outline: as §1

[8] = system: Tov-21-G; assay: as above; conditions: Gynecologic cancer cell panel viability, ATPlite luminescence, 48 h; series mostly up to 57.5 µM
Outline: as §1

[9] = system: Tov112D; assay: as above; conditions: Gynecologic cancer cell panel viability, ATPlite luminescence, 48 h; series mostly up to 57.5 µM
Outline: as §1

[10] = system: astro; assay: Drug repurposing screens with cells derived from glioblastoma tumor samples (AID 1345199); conditions: viability, ATP luminescence, 48 h; series mostly up to 45.9 µM; also: nearly all actives have a fitted effect of over 40% in size; also: potency is read from the fitted curve at half-maximal effect
Outline: (§2)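 Primary testing used CD133+ neurospheres from four GBM patients, seven concentrations, 48 h exposure and ATP-based viability; confirmation added three slower-growing patient lines.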

[11] = system: MKL-2; assay: qHTS assay to identify novel small-molecules to repurpose for Merkel cell carcinoma treatment (AID 1296009); conditions: MCC and control cell lines, CellTiter-Glo viability, 72 h; series mostly up to 46 µM; also: nearly all actives have a fitted effect of over 60% in size; also: potency is read from the fitted curve at half-maximal effect
Outline: (§3)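 Viability readout: ATP luminescence (CellTiter-Glo) after 72 hr drug exposure at 37 degree celsius. Dose-response format was 8 points for NPC and 11 points for MIPE; data normalized to in-plate controls.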

[12] = system: WaGa; assay: as above; conditions: MCC and control cell lines, CellTiter-Glo viability, 72 h; series mostly up to 46 µM
Outline: as §3

[13] = system: OV90; assay: Primary qHTS to identify gynecologic anti-cancer compounds using libraries of approved drugs and bioactive compounds (AID 1345084); conditions: Gynecologic cancer cell panel viability, ATPlite luminescence, 48 h; series mostly up to 57.5 µM; also: nearly all actives have a fitted effect of over 55% in size; also: potency is read from the fitted curve at half-maximal effect
Outline: as §1

[14] = system: UISO; assay: qHTS assay to identify novel small-molecules to repurpose for Merkel cell carcinoma treatment (AID 1296009); conditions: MCC and control cell lines, CellTiter-Glo viability, 72 h; series mostly up to 46 µM; also: nearly all actives have a fitted effect of over 60% in size; also: potency is read from the fitted curve at half-maximal effect
Outline: as §3

[15] = system: SKOV3; assay: Primary qHTS to identify gynecologic anti-cancer compounds using libraries of approved drugs and bioactive compounds (AID 1345084); conditions: Gynecologic cancer cell panel viability, ATPlite luminescence, 48 h; series mostly up to 57.5 µM; also: nearly all actives have a fitted effect of over 55% in size; also: potency is read from the fitted curve at half-maximal effect
Outline: as §1

[16] = Drug repurposing screens with cells derived from glioblastoma tumor samples (AID 1345199); conditions: GBM patient neurospheres viability, ATP luminescence, 48 h; also: nearly all actives have a fitted effect of over 40% in size; also: potency is read from the fitted curve at half-maximal effect
Outline: as §2

[17] = system: CAOV3; assay: Primary qHTS to identify gynecologic anti-cancer compounds using libraries of approved drugs and bioactive compounds (AID 1345084); conditions: Gynecologic cancer cell panel viability, ATPlite luminescence, 48 h; series mostly up to 57.5 µM; also: nearly all actives have a fitted effect of over 55% in size; also: potency is read from the fitted curve at half-maximal effect
Outline: as §1

[18] = molecular target: Nuclear receptor subfamily 1 group I member 2 (Rattus norvegicus) (UniProt Q9R1A7); assay: qHTS assay for small molecule activators of the rat pregnane X receptor (rPXR) signaling pathway (AID 651751; call rule not given here); conditions: rPXR reporter cells, luciferase (One-Glo), 24 h
Chain of Nuclear receptor subfamily 1 group I member 2 (Rattus norvegicus) (Q9R1A7 whole entry, looked up): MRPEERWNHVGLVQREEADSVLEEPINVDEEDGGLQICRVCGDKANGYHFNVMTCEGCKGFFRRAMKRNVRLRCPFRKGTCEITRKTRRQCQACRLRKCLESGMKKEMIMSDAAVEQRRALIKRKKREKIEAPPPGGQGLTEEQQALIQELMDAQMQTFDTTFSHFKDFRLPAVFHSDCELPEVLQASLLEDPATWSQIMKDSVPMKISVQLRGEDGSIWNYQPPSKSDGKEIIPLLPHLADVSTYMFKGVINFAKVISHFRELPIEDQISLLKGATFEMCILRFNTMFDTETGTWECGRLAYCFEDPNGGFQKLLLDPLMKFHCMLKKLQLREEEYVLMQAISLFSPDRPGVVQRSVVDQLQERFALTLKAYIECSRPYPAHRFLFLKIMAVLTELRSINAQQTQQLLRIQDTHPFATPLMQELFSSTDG

[19] = qHTS assay to identify inhibitors of the type 1 interferon - major histocompatibility complex class I in skeletal muscle: Counter screen cell viability and HiBit confirmation (AID 1347412); conditions: iHSKM muscle cells + IFN-b, HiBiT or CellTiter-Glo, 24 h; Viability; at 45.9 µM (top of the series); also: nearly all actives have a fitted effect of over 60% in size
Outline: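 CRISPR HLA-B*08:01-HiBit immortalized human myoblasts (C25cl48) stimulated with 4 ng/ml IFN-beta and compounds (12-point 1:3, top 46 uM final) for 24 h at 37 C. Duplicate plates read by HiBit lytic luminescence or CellTiter Glo ATP.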

[20] = at 45.9 µM (top of the series), tumour line B
[21] = at 45.9 µM (top of the series), tumour line D
[22] = at 46.1 µM (top of the series), tumour line C

SMILES: CSc1ccc2c(c1)C(N1CCN(C)CC1)Cc1ccccc1S2 (stereo unspecified)
- Potency [1]: inactive
- Potency [2]: inactive
- Potency [3]: inactive
- Potency [4]: inactive
- Potency [5]: inactive
- Potency [6]: inactive
- Potency [7]: inactive
- Potency [8]: inactive
- Potency [9]: inactive
- Potency [10]: 20 µM (active)

SMILES: COc1ccc2cc1Oc1ccc(cc1)C[C@H]1c3c(cc4c(c3Oc3cc5c(cc3OC)CCN(C)[C@@H]5C2)OCO4)CCN1C
- Potency [11]: 3.35 µM (active)
- Potency [12]: 18.8 µM (active)
- Potency [1]: inactive
- Potency [2]: inactive
- Potency [3]: inactive
- Potency [4]: inactive
- Potency [5]: inactive
- Potency [6]: inactive
- Potency [13]: 10 µM (active) and inactive
- Potency [7]: 28.2 µM (active)
- Potency [8]: inactive
- Potency [9]: inactive

SMILES: Nc1ncnc2c1ncn2[C@@H]1O[C@H](CO)[C@@H](O)[C@H]1O
- Potency [14]: inactive
- Potency [1]: inactive
- Potency [2]: inactive
- Potency [3]: inactive
- Potency [4]: inactive
- Potency [5]: inactive
- Potency [6]: inactive
- Potency [13]: inactive
- Potency [7]: inactive
- Potency [15]: inactive
- Potency [8]: inactive
- Potency [9]: inactive
- activity, negative = cell killing [16, 20]: 4.34% (inactive)
- activity, negative = cell killing [16, 21]: 12.4% (inactive)
- activity, negative = cell killing ([16]; at 46 µM (top of the series), tumour line A): -12.9% (inactive)
- activity, negative = cell killing [16, 22]: -3.63% (inactive)
- Potency [10]: inactive

SMILES: CNCC(O)c1ccc(O)c(O)c1 (stereo unspecified)
- Potency [11]: 13.3 µM (active)
- Potency [14]: 16.8 µM (active)
- Potency [4]: inactive
- Potency [5]: inactive
- Potency [6]: inactive
- Potency [13]: inactive
- Potency [15]: 28.2 µM (active)
- Potency [8]: inactive
- Potency [9]: inactive

SMILES: OCc1cc(C(O)CNCCCCCCOCCCCc2ccccc2)ccc1O (stereo unspecified)
- Potency [12]: inactive
- Potency [1]: inactive
- Potency [17]: 22.4 µM (active)
- Potency [2]: inactive
- Potency [3]: inactive
- Potency [4]: inactive
- Potency [6]: inactive
- Potency [8]: inactive
- Potency [9]: inactive
- activity, negative = cell killing [16, 22]: 2.29% (inactive)
- Potency ([16]; tumour line A): 7.08 µM (active)
- Potency ([16]; tumour line B): 20 µM (active)
- Potency ([16]; tumour line D): 20 µM (active)
- Potency [10]: 11.2 µM (active)

SMILES: [Cl][In]([Cl])[Cl]
- Potency [11]: inactive
- Potency [12]: inactive
- Potency [1]: inactive
- Potency [2]: inactive
- Potency [3]: inactive
- Potency [4]: inactive
- Potency [6]: inactive
- Potency [13]: inactive
- Potency [7]: inactive
- Potency [15]: inactive
- Potency [8]: inactive
- Potency [9]: inactive
- Potency [10]: inactive
- max response [18]: -5.11% (inactive)

SMILES: CCN(CC)CCCC(C)Nc1c2ccc(Cl)cc2nc2ccc(OC)cc12 (stereo unspecified)
- Potency [11]: 3.35 µM (active)
- Potency [12]: 26.6 µM (active)
- Potency [1]: 12.6 µM (active) and inactive
- Potency [17]: 3.98 µM (active)
- Potency [3]: inactive
- Potency [4]: inactive
- Potency [13]: 8.91 µM (active)
- Potency [9]: inactive
- Potency [10]: 20 µM (active)

SMILES: CC(=O)OCC(=O)[C@@]1(O)CC[C@H]2[C@@H]3CCC4=CC(=O)CC[C@]4(C)[C@H]3C(=O)C[C@@]21C
- Potency [1]: inactive
- Potency [2]: inactive
- Potency [3]: inactive
- Potency [4]: inactive
- Potency [5]: inactive
- Potency [6]: inactive
- Potency [13]: inactive
- Potency [7]: inactive
- Potency [15]: inactive
- Potency [8]: inactive
- Potency [9]: inactive
- activity, negative = cell killing [16, 20]: -22% (inactive)
- Potency ([16]; tumour line A): 25.1 µM (active)
- Potency [10]: inactive

SMILES: CN1CCCCC1CCN1c2ccccc2Sc2ccc(S(C)=O)cc21 (stereo unspecified)
- Potency [11]: inactive
- Potency [14]: inactive
- Potency [1]: inactive
- Potency [17]: inactive
- Potency [2]: inactive
- Potency [3]: inactive
- Potency [4]: inactive
- Potency [5]: inactive
- Potency [6]: inactive
- Potency [13]: inactive
- Potency [7]: inactive
- Potency [15]: inactive
- Potency [8]: inactive
- Potency [9]: inactive
- activity, negative = cell killing [16, 20]: -8.07% (inactive)
- activity, negative = cell killing [16, 22]: -16.7% (inactive) and 11.5% (inactive)
- Potency [10]: inactive

SMILES: O=C1Nc2ccc(Cl)cc2[C@@](C#CC2CC2)(C(F)(F)F)O1
- Potency [1]: inactive
- Potency [17]: inactive
- Potency [2]: inactive
- Potency [3]: inactive
- Potency [4]: inactive
- Potency [5]: inactive
- Potency [6]: inactive
- Potency [13]: inactive
- Potency [7]: inactive
- Potency [15]: inactive
- Potency [8]: inactive
- Potency [9]: inactive
- activity, negative = cell killing [16, 20]: -20.8% (inactive)
- activity, negative = cell killing [16, 22]: -5.83% (inactive)
- Potency ([16]; tumour line A): 17.8 µM (active)

SMILES: CN(C)CCCN1c2ccccc2CCc2ccccc21
- Potency [12]: 23.7 µM (active)
- Potency [1]: inactive
- Potency [17]: inactive
- Potency [2]: inactive
- Potency [6]: inactive
- activity, negative = cell killing [16, 22]: -2.23% (inactive)
- Potency ([16]; tumour line A): 4.47 µM (active)
- Potency ([16]; tumour line D): 12.6 µM (active)

SMILES: CCN(CC)CCSC(=O)C(c1ccccc1)c1ccccc1
- Potency [14]: inactive
- Potency [1]: inactive
- Potency [2]: inactive
- Potency [3]: inactive
- Potency [4]: inactive
- Potency [5]: inactive
- Potency [6]: inactive
- Potency [13]: inactive
- Potency [7]: inactive
- Potency [15]: inactive
- Potency [8]: inactive
- Potency [9]: inactive
- activity, negative = cell killing [16, 20]: -17.9% (inactive) and -28.9% (inactive)
- Potency [10]: inactive

SMILES: CC(CN1c2ccccc2Sc2ccccc21)N(C)C (stereo unspecified)
- Potency [11]: inactive
- Potency [1]: inactive
- Potency [2]: inactive
- Potency [3]: inactive
- Potency [4]: inactive
- Potency [5]: inactive
- Potency [6]: inactive
- Potency [7]: inactive
- Potency [15]: inactive
- Potency [8]: inactive
- Potency [9]: inactive
- activity, negative = cell killing [16, 22]: -1.52% (inactive)
- Potency ([16]; tumour line A): 14.1 µM (active)
- Potency ([16]; tumour line B): 20 µM (active)
- Potency ([16]; tumour line D): 22.4 µM (active)
- Potency [10]: 20 µM (active)
- max response [18]: 3.22% (inactive)

SMILES: CC(=O)Oc1ccc(C2(c3ccc(OC(C)=O)cc3)C(=O)Nc3ccccc32)cc1
- Potency [11]: inactive
- Potency [12]: inactive
- Potency [1]: inactive
- Potency [17]: inactive
- Potency [2]: inactive
- Potency [3]: inactive
- Potency [4]: inactive
- Potency [5]: inactive
- Potency [6]: inactive
- Potency [13]: 8.91 µM (active)
- Potency [7]: inactive
- Potency [15]: inactive
- activity, negative = cell killing [16, 20]: 0.963% (inactive) and -11% (inactive)
- activity, negative = cell killing [16, 21]: -19.5% (inactive) and -4.76% (inactive)
- activity, negative = cell killing [16, 22]: -13% (inactive) and -13.5% (inactive)
- activity change, negative = inhibition [19]: -23.2% (inactive)
